Our source for the binding signal values is article PMC7819943, “Rice protein-binding microarrays: a tool to detect cis-acting elements near promoter regions in rice”.

Whole data set: some 35,000 sequences, median “fluorescence intensity (a.u.)” near 10,000, cut for the highest 2% near 52,000. For the sample, the highest values were picked, then their nearest neighbours and some sequences at random.

The target in this assay is T1, OsWOX13 (Oryza sativa, UniProt Q5QMM3 1-267).
T1 sequence: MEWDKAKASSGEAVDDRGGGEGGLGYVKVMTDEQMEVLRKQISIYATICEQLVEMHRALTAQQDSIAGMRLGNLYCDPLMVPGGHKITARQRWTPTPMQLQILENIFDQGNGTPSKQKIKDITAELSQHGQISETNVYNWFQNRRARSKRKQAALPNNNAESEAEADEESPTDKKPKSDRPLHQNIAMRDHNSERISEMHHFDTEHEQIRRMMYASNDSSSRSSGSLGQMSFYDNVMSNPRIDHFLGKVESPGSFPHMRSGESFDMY
Kind of assay: protein-binding microarray (RPBM); PBS, 2% BSA, 51.3 ng/ul salmon testes DNA, 50 uM zinc acetate, 200 nM TF, 25 C, 1 h; high values mean tight binding. The following applies: protein: recombinant; tags: N-terminal polyhistidine and DsRed monomer fusion (pET32a); label: CyDye5-dUTP incorporated in the synthesized complementary strand; 3' TTTTT single-stranded linker to array surface; dsDNA, one strand shown. The method, boiled down:
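In PBS with 2% BSA, salmon testes DNA and 50 µM zinc acetate, 200 nM protein was incubated on a custom Agilent array at 25 °C for 1 h and then washed off. The array had been made double-stranded by primer extension with Cy5-dUTP and blocked with 2% BSA. The proteins were transcription factors fused N-terminally to polyhistidine and DsRed, expressed in E. coli BL21-CodonPlus and purified on Ni–NTA. The binding signal is per-feature fluorescence intensity (arbitrary units) from an Axon 4000B scanner.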
As to “ATACTAATTACTTAATTAGTGACCAGTGATCACTTGTGTGCGGAGTCACCTAGTGCAG”, the binding signal was 45800 fluorescence intensity (a.u.).

Take “TATAATTGATGTACATCGATGATTAATTCTCTAACAGATCCGGAGTCACCTAGTGCAG”: the binding signal was 62300 fluorescence intensity (a.u.).

Regarding “ATGATTGATCCATGAATCCCATTATCCATCATCCTCGAGTCGGAGTCACCTAGTGCAG”, the binding signal is 63300 fluorescence intensity (a.u.). For “AGACTAATTGAAGCTAGGATATATGATGCAAGGAGAGAGGCGGAGTCACCTAGTGCAG”, the binding signal is 29500 fluorescence intensity (a.u.).

Turning to “TAAATTGGCTATTACATTAGTTATAAATGATTTGGAGCTACGGAGTCACCTAGTGCAG”, the binding signal was 34400 fluorescence intensity (a.u.). The same measure for “AGCTAGGTCAATCATGCATGCATGAATATGTGGCCGAGTTCGGAGTCACCTAGTGCAG”: 3270 fluorescence intensity (a.u.); for “AACTAATTAATTTATTGGCAGGCACTGGCCTACCAAACCTCGGAGTCACCTAGTGCAG”: 53100 fluorescence intensity (a.u.). The same measure for “CACCATAACTAATTAACAAGCCACCTATTTCCTCTTGACACGGAGTCACCTAGTGCAG”: 10800 fluorescence intensity (a.u.); for “CACCATTGCATGATTGCATCTGCATCACTGCATGCCAACGCGGAGTCACCTAGTGCAG”: 5680 fluorescence intensity (a.u.); for “CTTATTAGCACATGATTAATTAATTATTAACTATTATAAACGGAGTCACCTAGTGCAG”: 19500 fluorescence intensity (a.u.).

Take “CTGCAACTAAATTTTAGGATTAATTTAAGGAACTTTCGGGCGGAGTCACCTAGTGCAG”: the binding signal is 11300 fluorescence intensity (a.u.).

“ATTCCAATTGATTTTAGTTAGTTTTCATACATAGTTAACACGGAGTCACCTAGTGCAG”: the binding signal was 10900 fluorescence intensity (a.u.). On to “TTTATAATAGTTAATATTTAATTGATCATTTGCTAATGAGCGGAGTCACCTAGTGCAG”, for which the binding signal is 24900 fluorescence intensity (a.u.). In the case of “TGAAGATTGATGAGATGGACGGTACCATTGCCGATGCTGTCGGAGTCACCTAGTGCAG” it was 56700 fluorescence intensity (a.u.); in that of “AGCTCTGATTGAATTAGCTAATTATGGTTGCACGTCTAAGCGGAGTCACCTAGTGCAG”, 59600 fluorescence intensity (a.u.); in that of “TTATAATTGTAAATTTTACAAATTAGTCCTCACCTGTTCTCGGAGTCACCTAGTGCAG”, 53400 fluorescence intensity (a.u.). Regarding “AAATTGTATTCCTAATTGGACTCTCTTTTCCTTTTCTAATCGGAGTCACCTAGTGCAG”, the binding signal is 3430 fluorescence intensity (a.u.). The same measure for “ATTTGAATAATTAGGGAGTCTATGAACAGAAACATAGACCCGGAGTCACCTAGTGCAG”: 6000 fluorescence intensity (a.u.); for “TGCATAAGTGTTAAATTGACAGCCACTTGGTCTGTTCGTTCGGAGTCACCTAGTGCAG”: 21700 fluorescence intensity (a.u.); for “GCTAATTAACTGTGATTGCAAGAAGGAAAACCATAGAAGGCGGAGTCACCTAGTGCAG”: 53800 fluorescence intensity (a.u.). In the case of “TTATTTGTTTTGTTTGTGATTTGCTTTATTATCAAAAGTACGGAGTCACCTAGTGCAG” it was 4600 fluorescence intensity (a.u.); in that of “TTGGCGATTGATTGGGGAAAGGAAACTTTGCTAGGTCAATCGGAGTCACCTAGTGCAG”, 53500 fluorescence intensity (a.u.).

Take “CTGATTGATTCGTAATAGTAGAATAGGACATGTTACCATACGGAGTCACCTAGTGCAG”: the binding signal was 64500 fluorescence intensity (a.u.). Turning to “TATAATTGACATGCAATTATAATAACGTGGGTTAAATATACGGAGTCACCTAGTGCAG”, the binding signal is 33800 fluorescence intensity (a.u.). For the sequence “ACAATTAACTAATAATAATTAGTGATTACTTATCTTGATTCGGAGTCACCTAGTGCAG”, the binding signal was 45300 fluorescence intensity (a.u.). The same measure for “CCCAAATTAATCATCATGTAATAGAATGATATATTCATTGCGGAGTCACCTAGTGCAG”: 49200 fluorescence intensity (a.u.); for “TTCTGATTTGCCCCTATCTTATTGAGATTGCTTGTGTGATCGGAGTCACCTAGTGCAG”: 30600 fluorescence intensity (a.u.); for “TTAAATCAATAATTAAATATATTTTCATAATAAATTTGTGCGGAGTCACCTAGTGCAG”: 27500 fluorescence intensity (a.u.). Consider “GACTCTATCTAGAAATTAAATTTAATCAACACATGTAAGTCGGAGTCACCTAGTGCAG”, for which the binding signal was 12800 fluorescence intensity (a.u.). As to “CAAAGATTTCACTGTTTAATCTAATCTTGTGGATTTTATGCGGAGTCACCTAGTGCAG”, the binding signal was 3590 fluorescence intensity (a.u.).

For “TTGTAATGGTGAAATCATGTTCAGTTTATTGTCGTACAAACGGAGTCACCTAGTGCAG”, the binding signal was 3710 fluorescence intensity (a.u.). Turning to “CTATAATTTCTGGTTACGGTGGTGACAAGTCATGTGGGCTCGGAGTCACCTAGTGCAG”, the binding signal is 13900 fluorescence intensity (a.u.). The same measure for “TCGGTATTGTGATTGAGGGGTAAGAGTAAGTTTCGGCCACCGGAGTCACCTAGTGCAG”: 18700 fluorescence intensity (a.u.); for “CAGTGTGATTGACTGTTGAGGCGGAGTCGGAGCTGCTTGTCGGAGTCACCTAGTGCAG”: 50900 fluorescence intensity (a.u.). Turning to “ATGATTAGAGAGAATGGGTTTAGTTATTTGTTGATCCACACGGAGTCACCTAGTGCAG”, the binding signal is 29400 fluorescence intensity (a.u.). Regarding “CACAATTTAATATGGTTATAATTGTAATCTCACATATCCTCGGAGTCACCTAGTGCAG”, the binding signal is 7610 fluorescence intensity (a.u.). In the case of “CCCTATCAATTACCTTCACTATCATATTAATCATTGTAGGCGGAGTCACCTAGTGCAG” it was 24100 fluorescence intensity (a.u.); in that of “TATGATTGATATCCACGAATTGAAGAAGAAGTTGCATTGCCGGAGTCACCTAGTGCAG”, 55300 fluorescence intensity (a.u.).

“CCAATCCACAACATAACCATCAATCATTCATTGACGCAAGCGGAGTCACCTAGTGCAG”: the binding signal was 4680 fluorescence intensity (a.u.). The same measure for “TTAATTTACCGGATTCAATATTCCATATTTAGAAGTCACCCGGAGTCACCTAGTGCAG”: 3350 fluorescence intensity (a.u.); for “TGGGATTGGGAAATAAATGAAGGGTTAGGATTAAATGGAACGGAGTCACCTAGTGCAG”: 24100 fluorescence intensity (a.u.). With “TAAAATTGCATGTGATCATTTTGTAAGCTAAACTTTTATTCGGAGTCACCTAGTGCAG”, the binding signal was 11600 fluorescence intensity (a.u.). In the case of “TCTTTGATTGGTGGCGGTGTTGAATTGAATTGAATTGATCCGGAGTCACCTAGTGCAG” it was 46300 fluorescence intensity (a.u.); in that of “AATAATTTGCCAATACCAACATTTTACTATAAATACTTATCGGAGTCACCTAGTGCAG”, 5410 fluorescence intensity (a.u.). As to “GACTTGACTAATTGATTTGTGTAGATTTCTAAAAGCAAGGCGGAGTCACCTAGTGCAG”, the binding signal is 58600 fluorescence intensity (a.u.).

With “AATGATTGACAATACTTAGATTTCTTCCCTTAATTACATCCGGAGTCACCTAGTGCAG”, the binding signal is 54400 fluorescence intensity (a.u.). With “TACTAATCATAGACTAATTAGGCTCAAAAGATTCGTCTCACGGAGTCACCTAGTGCAG”, the binding signal was 31300 fluorescence intensity (a.u.).
